Results: PubChem BioAssay AID686978 (National Center for Advancing Translational Sciences (NCATS), 2013)
Hit rate of the full screen: of about 420,000 compounds, about 64,000 (15%) were called active. Roughly 27% stayed inconclusive and do not appear here. The call rests on the fitted dose curve; in most records, active means well fitted inhibition curve with a large enough effect; inconclusive means small, poorly fitted or top-dose-only effect; inactive means flat fitted curve, though single readings scatter. Not all results are given here.

Assay: qHTS for Inhibitors of human tyrosyl-DNA phosphodiesterase 1 (TDP1): qHTS in cells in absence of CPT; further: nearly all actives have a fitted effect of over 55% in size
Details: DT40 Tdp1-/- hTDP1 cells, no CPT, ATP luminescence, 48 h; activity change, negative = growth inhibition: at 46.2 µM (top of the series)
Outline: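 Growth kinetics read by CellTiter-Glo luminescence after ≥48 hr at 37 °C. Cells: DT40 Tdp1-/- stably carrying human TDP1, 400 per well, compound exposure in the absence of CPT (DMSO vehicle).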
On the % scale 0 is the no-effect control and ±100 the full control effect; potency means the concentration at half of the fitted maximal effect.

SMILES	activity change, negative = growth inhibition	Potency
CCOc1ccc(NC(=O)CC(Cc2ccc(Cl)cc2)C(=O)O)cc1 (stereo not drawn)	-15.9% (inactive)	
CCCCCCNC(=O)O[C@H]1CN(C(=O)OC(C)C)N(C(=O)OC(C)C)[C@@H]2CN(S(=O)(=O)c3ccc(C)cc3)C[C@]12O		16.4 µM (active)
O=C(CSc1nnc2ccccn12)c1ccccc1	-9.28% (inactive)	
O=C(NC1CCCC1)C(c1ccc(Cl)cc1)N(C(=O)c1csnn1)C1CC1 (stereo not drawn)	-8.07% (inactive)	
CCCC(=O)Nc1ccc(C(=O)N/N=C/c2ccc[nH]2)cc1	-23.6% (inactive)	
CC(=O)Nc1ccc(S(=O)(=O)N(C)c2nc3ccccc3nc2Cl)cc1		23.1 µM (active)
CC1CN(Cc2ccco2)C(=S)N(c2ccccc2)C1=O (stereo not drawn)	-2.45% (inactive)	
O=C(NC1(C(F)(F)F)N=C2SCCN2C1=O)c1ccco1 (stereo not drawn)	-16.8% (inactive)	
CC12CCC(=O)N1C(C(=O)Nc1ccc(F)c(F)c1F)CS2 (stereo not drawn)	-2.89% (inactive)	
CCc1nnc(NC(=O)CCC(=O)O)s1	4.49% (inactive)	
Cc1sc2nc(-c3ccccc3F)oc(=O)c2c1C	1.12% (inactive)	
COc1ccc(CCNC(=S)N2CCN(S(=O)(=O)c3ccc(F)cc3)CC2)cc1	3.3% (inactive)	
CCOC(=O)[C@]12CCCC=C1N(Cc1cccc3ccccc13)C(=O)[C@H](CC(=O)NCC13CC4CC(CC(C4)C1)C3)C2		23.1 µM (active)
COCn1c(C(O)c2ccccc2)cc2ccccc21 (stereo not drawn)	5.37% (inactive)	
O=C1C2C3C=CC(C3)C2C(=O)N1c1ncc([N+](=O)[O-])s1 (stereo not drawn)	11.5% (inactive)	
C=C1O[C@@](CO)(n2cnc3c(N)ncnc32)[C@H](O)[C@@H]1O		inactive
CC1(NC(=O)CCS(=O)(=O)c2ccc(Cl)cc2)CCS(=O)(=O)C1 (stereo not drawn)	16.3% (inactive)	
Nc1cc(C(F)(F)F)ccc1N1CCOCC1	-12.3% (inactive)	
CCOC(=O)c1cc(-c2ccc(F)cc2)n(CC(=O)NCc2ccccn2)c1C	-1.43% (inactive)	
O=c1nc2s/c(=C\c3ccco3)c(=O)n2nc1Cc1ccccc1	-27.8% (inactive)	
Cc1cc2cc(CN(Cc3cccs3)Cc3nnnn3CC3CCCO3)c(=O)[nH]c2cc1C (stereo not drawn)		20.6 µM (active)
Cc1cc(C)c(S(=O)(=O)Nc2c(C)n(C)n(-c3ccccc3)c2=O)cc1[N+](=O)[O-]	-2.01% (inactive)	
Cc1ccc(C2Nc3ccccc3C(=O)N2CCN2CCNC2=O)cc1 (stereo not drawn)	-10.8% (inactive)	
O=Cc1cn(CCOc2ccc(F)cc2)c2ccccc12		11.6 µM (active)
O=C(O)C1CC(=O)N(Cc2cccnc2)C1 (stereo not drawn)	-0.56% (inactive)	
CN(CCc1cnn(C)c1)Cc1cn(C)nc1-c1ccccc1F	-2.86% (inactive)	
CN(Cc1ccccc1)S(=O)(=O)c1ccc(F)c(C(=O)Nc2cccc(Cl)c2Cl)c1	-21.5% (inactive)	

SMILES	activity change, negative = growth inhibition	Potency
CC(=O)c1ccc2c(ccc3ccccc32)c1	-26.8% (inactive)	
CC(Sc1nncn1C)C(=O)NCCC1=CCCCC1 (stereo not drawn)	-19.3% (inactive)	
CC1(C)CC(=O)C(N=Nc2c(F)cccc2F)=C(O)C1	-7.33% (inactive)	
COC(=O)c1c(-c2ccc(C)cc2)csc1N	-19.4% (inactive)	
CCN(CC)S(=O)(=O)c1ccc2[nH]c(=O)cc(C(=O)N(C)C3CCS(=O)(=O)C3)c2c1 (stereo not drawn)	14.9% (inactive)	
Cc1ccccc1-c1n[nH]c(=S)n1C	16.2% (inactive)	
Cc1cccc(NS(=O)(=O)c2ccc([N+](=O)[O-])cc2)n1	-3.46% (inactive)	
COCCN1C(=O)C(=O)/C(=C(/O)c2ccc(S(=O)(=O)N3CCOCC3)cc2)C1c1ccc(O)c(OC)c1 (stereo not drawn)	17.3% (inactive)	
CCOC(=O)c1cn(CC(=O)Nc2ccc(C(C)C)cc2)nn1	-21.1% (inactive)	
COc1ccccc1NC(=O)C[n+]1ccccc1	-2.16% (inactive)	
COC(=O)c1ccc(C(=O)OC)c(NC(=S)N2CCN(c3ccc(F)cc3)CC2)c1	-22.4% (inactive)	
Oc1ccc(Br)cc1C1C=C(c2ccc3c(c2)OCO3)NC(c2ccc(Cl)cc2)N1 (stereo not drawn)		5.01 µM (active)
CCOc1ccc(-c2nnn(CC(=O)N3CCN(c4ccc(F)cc4)CC3)n2)cc1OCC	-10.8% (inactive)	
CCn1cc(C(=O)N(C)Cc2ccccc2)c(=O)c2cc(S(=O)(=O)N3CCCCCC3)ccc21	-3.43% (inactive)	
O=S(=O)(Cc1nnnn1-c1ccc(Br)cc1)c1ccc(F)cc1	-15.1% (inactive)	
CCCCCC(=O)Nc1ccc(S(=O)(=O)Nc2ccc(Cl)nn2)cc1	-0.978% (inactive)	
O=C(NC1CC(=O)N(c2ccccc2)C1)c1ccco1 (stereo not drawn)	2.8% (inactive)	
Oc1ccc(/C=N/Nc2nc(-c3ccccc3F)nc3ccccc23)c(O)c1		7.31 µM (active)
COc1ccc(CNc2nc(NCc3ccc(OC)cc3)c3ncn(C4CCCC4)c3n2)cc1		2.31 µM (active)
CCOC(=O)C1(Cc2ccc(Cl)cc2)CCN(C(=O)C2=NNC(=O)CC2)CC1	-2.39% (inactive)	
CCNC(=S)Nc1cccc(Cl)c1C	-27.6% (inactive)	
CC(C)NC(=O)c1nn(-c2ccccc2F)nc1CO	-8.91% (inactive)	
Cc1ccc(Cl)cc1N1CCN(C(=O)c2cnc3c(-c4ccc(F)cc4)c(C)nn3c2C)CC1	-17.5% (inactive)	
CN(CCc1ccccn1)C1CCCN(S(=O)(=O)c2ccccc2Cl)C1 (stereo not drawn)	-16.2% (inactive)	
CCOc1cccc(C(=O)Nc2nnc(-c3cccs3)s2)c1	-17.9% (inactive)	
CSc1ncccc1C(=O)N1CCCC(CCC(=O)NCc2ccccc2F)C1 (stereo not drawn)	1.92% (inactive)	
